Compounds without any hit were thinned out: in the full panel of roughly 79,000, 15% have a hit. Activity calls are given as the source filed them. Cut-off read from the data, not from the text of the source: active = growth inhibition above about 70%; inactive = the rest.
Key:
[1] = NCI Yeast Anticancer Drug Screen. Data for the rad50 strain (AID 155);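 note: 0% = growth of vehicle-only cultures of the same strain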; conditions: S. cerevisiae rad50 strain growth inhibition; at 50.0 µM; hits give high values
Outline: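 Readout: growth inhibition relative to vehicle-treated cultures. Compound exposure was carried out in a genetically defined yeast strain deficient in DNA damage repair.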

[2] = NCI Yeast Anticancer Drug Screen. Data for the mec2-1 strain (AID 157); conditions: S. cerevisiae mec2-1 strain, at 50.0 µM, hits give high values
Outline: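 mec2-1 yeast strain, carrying an alteration in DNA damage repair or cell cycle control, was exposed to compounds; growth inhibition was measured relative to vehicle-treated controls.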

[3] = NCI Yeast Anticancer Drug Screen. Data for the sgs1 mgt1 strain (AID 161);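 note: 0% = growth of cultures given vehicle only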; conditions: S. cerevisiae sgs1 mgt1 strain, at 50.0 µM, hits give high values
Outline: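 Percent growth inhibition was derived by comparing compound-exposed mutant yeast with vehicle-exposed cultures. The strain carries alterations in DNA damage repair.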

[4] = NCI Yeast Anticancer Drug Screen. Data for the cln2 rad14 strain (AID 165);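 note: 0% = growth equal to vehicle treated cultures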; conditions: S. cerevisiae cln2 rad14 strain, at 50.0 µM, hits give high values
Outline: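 Yeast carrying cln2 and rad14 alterations (cell cycle control and DNA damage repair) were exposed to compounds. Growth inhibition was measured against vehicle-treated controls.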

[5] = NCI Yeast Anticancer Drug Screen. Data for the bub3 strain (AID 167); conditions: S. cerevisiae bub3 mutant strain, at 50.0 µM, hits give high values
Outline: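 Readout: yeast growth inhibition, expressed relative to vehicle-only wells. The test organism is a mutant strain from a panel with lesions in DNA repair or checkpoint genes.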

[6] = NCI Yeast Anticancer Drug Screen. Data for the mlh1 rad18 strain (AID 175); conditions: S. cerevisiae mlh1 rad18 strain growth inhibition; at 50.0 µM; hits give high values
Outline: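 Growth inhibition of the yeast strain was measured after compound exposure and expressed relative to vehicle-treated controls. The strain carries defined defects in DNA damage repair.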

Measured: growth inhibition

COC(=O)C1O[C@H]1c1cccc[n+]1[O-] (mixture of isomers)
inactive: [1] -0.3% | [2] -3.15% | [3] 5.7% | [4] 11.8% | [5] -8.2% | [6] -0.9%

O=C(COC(=O)c1ccccc1)c1ccc(-c2ccccc2)cc1
inactive: [1] -3.25% | [2] 16.3% | [3] 11.8% | [4] 30.4% | [5] 14.2% | [6] 11.7%

CCCCN(CCCC)CC(O)c1cc(Cc2ccccc2)nc2c(Cl)cc(Cl)cc12 (stereo unspecified)
active: [1] 95.3% | [2] 95.5% | [3] 96.8% | [4] 89.8% | [5] 95% | [6] 96.2%

CCOC(=O)C(=Cn1ccc(=O)[nH]c1=S)C(=O)OCC
inactive: [1] -4.6% | [2] -31.1% | [3] -23.9% | [4] 9.35% | [5] -11.6% | [6] -10.3%

O=C(/C=C\c1cccc2ccccc12)c1cccc2ccccc12
inactive: [1] 35.5% | [2] 12.8% | [3] 0.55% | [4] -4.75% | [5] 23.1% | [6] 34.4%

C[Si](C)(C)c1ccc2c(c1O)C(=O)c1ccccc1C2=O
inactive: [1] 10.6% | [2] 16.9% | [3] 31.9% | [4] 53.6% | [5] -1.15% | [6] 3.3%

O=C(c1ccccc1)C(Br)C(Br)c1ccc([N+](=O)[O-])cc1 (stereo unspecified)
inactive: [1] 14.7% | [2] 39.9% | [3] 31.4% | [4] 24.2% | [5] -1.9% | [6] 21.6%

O=C1c2cc([N+](=O)[O-])sc2C(=O)c2ccsc21
active: [1] 88.6% | [2] 89.3% | [3] 91.2% | [4] 90.2% | [5] 91.1% | [6] 90.7%

Cc1ccc(C)c(N=C2NC(=O)C(CC(=O)Nc3ccc(Cl)cc3Cl)S2)c1 (stereo unspecified)
inactive: [1] -7.5% | [2] 2.75% | [3] -9.65% | [4] 24.7% | [5] -10.9% | [6] -32.6%

CC(C)NC(=O)C1C2C=CC(CC2)C1C(=O)NC(C)C (stereo unspecified)
inactive: [1] 6.2% | [2] 20.1% | [3] 22.6% | [4] -5.7% | [5] 11.3% | [6] 10.2%

BrCC(Br)c1ccc(C(Br)CBr)cc1 (stereo unspecified)
inactive: [1] 7.65% | [2] -21.6% | [3] 25.1% | [4] 14.7% | [5] 1.5% | [6] 12.1%

CCOC(=O)NC(Nc1ccc(S(=O)(=O)Nc2ncccn2)cc1)(C(=O)OCC)C(F)(F)F (stereo unspecified)
inactive: [1] -0.55% | [2] -19.4% | [3] 10.9% | [4] 32.1% | [5] 16.9% | [6] 2.2%

N#CCCOCC(COCCC#N)(COCCC#N)COCCC#N
inactive: [1] -11.9% | [2] -24.4% | [3] -7.55% | [4] 10% | [5] -12.9% | [6] -2.25%

COc1cc(COC(=O)Nc2ccccc2F)cc(OC)c1OC
inactive: [1] -4.9% | [2] -19.1% | [3] 7.25% | [4] 5.85% | [5] 19.6% | [6] -10%

CC1=C(C(=O)CC(=O)C(=O)Nc2cccc(C)c2C)Sc2ccccc2N1
inactive: [1] -24.6% | [2] -43.1% | [3] -12.8% | [4] -1.9% | [5] -13.8% | [6] -12.5%

O=C(C[n+]1ccccc1Cl)c1ccc(I)cc1
inactive: [1] 18.2% | [2] 24.8% | [3] 53% | [4] 9.05% | [5] 19.9% | [6] 56.8%

CCOC(=O)CCC[n+]1cccc(C#N)c1
inactive: [1] 3.3% | [2] 1.4% | [3] 2% | [4] -3.35% | [5] -3.15% | [6] -1.35%

COc1cc(=O)[nH]c(-c2ccccc2)c1OC
inactive: [1] -3.55% | [2] 3.95% | [3] 9% | [4] -5.05% | [5] 7.7% | [6] 0.05%

N#CCOS(=O)(=O)O
inactive: [1] -0.6% | [2] 0.45% | [3] -1.4% | [4] -6.7% | [5] -3.25% | [6] -1%

CC1(C)CC(=O)C(/C=N/C(=S)NCc2ccccc2)=C(O)C1
inactive: [1] -35.4% | [2] -49.1% | [3] -16% | [4] 14.4% | [5] -2.45% | [6] -20.8%

O=[N+]([O-])c1ccc(-n2nnc3ccccc32)nc1
inactive: [1] -3.9% | [2] -4.85% | [3] -7.35% | [4] -16.6% | [5] 7.5% | [6] -9.75%

— PubChem BioAssay (NCI)
